Measured values taken from the supplement of paper PMC7156485.

Legend:
Conditions in all cases: concentration: 10 µM; 24 h
[1] = test system: HCC1569; assay: cell number relative to DMSO (% of DMSO); higher = more cells (less growth inhibition / toxicity)
In short: (§1)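 In 384-well plates holding 800 HCC1569 or TDF cells per well in RPMI with 10% FBS, compounds were tested at 10 µM for 24 h at 37 °C in triplicate. Fixation used 3.7% formaldehyde. Staining used a rabbit anti-H1.0 antibody with an AlexaFluor 647 secondary, plus DAPI. Each value, H1.0 nuclear intensity or cell number, is a median of replicates shown as percent of the plate control, and HCC1569 values were smoothed for positional effects.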

[2] = test system: TDF; assay: as above
In short: as §1

[3] = test system: TDF; assay: H1.0 immunofluorescence intensity relative to DMSO (% of DMSO); higher = stronger H1.0 induction, active = 120 or more
In short: as §1

[4] = test system: HCC1569; assay: H1.0 immunofluorescence intensity relative to DMSO (% of DMSO); higher = stronger H1.0 induction, active = 140 or more
In short: as §1
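Wherever H1.0 immunofluorescence intensity relative to DMSO is given: TDF is a line of transformed human dermal fibroblasts of mesenchymal origin.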
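Wherever cell number relative to DMSO is given: TDF denotes transformed human dermal fibroblasts of mesenchymal origin.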

Structure (SMILES)	cell number [1]	cell number [2]	H1.0 immunofluorescence intensity [3]	H1.0 immunofluorescence intensity [4]
C#CC1(O)CCC2C3CCC4=CC(=O)CCC4C3CCC21C (stereo unspecified) [Norethindrone]	96.5	91	99.5 (inactive)	109 (inactive)
CC(NC(=O)C(C#N)=Cc1ccc(O)c(O)c1)c1ccccc1 (stereo unspecified) [Tyrphostin AG 527]	91.2	89.2	87.7 (inactive)	107 (inactive)
O=C1Nc2ccc(Br)cc2C1=Cc1cc2c([nH]1)CCCC2 [VEGF Receptor 2 Kinase Inhibitor II]	94	114	76.2 (inactive)	190 (active)
CCCC(CCC)C(=O)O [Valproic acid]	100	111	97 (inactive)	105 (inactive)
CC(C)CN(CC(O)C(Cc1ccccc1)NC(=O)OC1CCOC1)S(=O)(=O)c1ccc(N)cc1 (stereo unspecified) [Amprenavir]	103	101	100 (inactive)	108 (inactive)
N[C@@H](Cc1c[nH]c2ccc(O)cc12)C(=O)O [5-Hydroxy-L-tryptophan]	98.1	94.8	93 (inactive)	116 (inactive)
CC1CCC2(C(=O)O)CCC3(C)C(=CCC4C5(C)CC(O)C(O)C(C)(CO)C5CCC43C)C2C1C (stereo unspecified) [Asiatic acid]	104	99.6	101 (inactive)	94.7 (inactive)
O=C(c1ccc(Cl)c(S(=O)(=O)NCC2CCCO2)c1)N1CCN(c2ncccn2)CC1 (stereo unspecified) [Adenosine Kinase Inhibitor]	86.3	103	89.5 (inactive)	116 (inactive)
CCCCCCCCCCCCCCCCC(=O)O [Heptadecanoic acid]	99.9	94.9	103 (inactive)	103 (inactive)
COC(=O)Nc1nc2ccc(C(=O)c3cccs3)cc2[nH]1 [Nocodazole]	59.5	10.9	157 (active)	136 (inactive)
NC(CCC(=O)NC(CSN=O)C(=O)NCC(=O)O)C(=O)O (stereo unspecified) [S-Nitrosoglutathione]	104	102	88.7 (inactive)	90.2 (inactive)
COc1cc2ncnc(Nc3cccc(Cl)c3)c2cc1OC [Tyrphostin AG 1478]	92.8	94.6	96.2 (inactive)	119 (inactive)
CC(=O)NCCOC(=O)[C@H](Oc1cccc(C(F)(F)F)c1)c1ccc(Cl)cc1	104	100	95.3 (inactive)	104 (inactive)
O=C(O)CCCC=CCC1C(=O)CC(O)C1C=CC(O)CCc1ccccc1 (stereo unspecified) [17-Phenyl-trinor-prostaglanding E2]	105	102	106 (inactive)	97.5 (inactive)
Cc1cccc(-c2[nH]ncc2-c2ccc3ncccc3n2)n1	96.6	95.3	94.9 (inactive)	92.8 (inactive)
N=C1SC(=Cc2ccc(-c3ccc4c(c3)C(=O)NC4=O)o2)C(=O)N1c1ccc(Br)cc1 [Bioymifi]	94.2	67.9	96.5 (inactive)	277 (active)
CCN(CC)C(=O)C(C#N)=Cc1cc(O)c(O)c([N+](=O)[O-])c1 [Entacapone]	98.2	92	95.3 (inactive)	105 (inactive)
CNCC(O)C(O)C(O)C(O)CO (stereo unspecified) [Meglumine]	103	120	99.3 (inactive)	92.4 (inactive)
CN1C(C)(C)CCCC1(C)C.O=C(O)C(O)C(O)C(=O)O [Pempidine tartrate]	105	94.9	99.5 (inactive)	99.4 (inactive)
CCCCCCCCCCCCCCCC(=O)O [Hexadecanoic acid]	97.3	92.6	104 (inactive)	97.9 (inactive)
CCCCCC(O)C=CC=CCC=CCC=CCCCC(=O)O (stereo unspecified)	103	100	96.7 (inactive)	99.7 (inactive)
COc1cc2c(c(OC)c1OC)-c1ccc(OC)c(=O)cc1C(NC=O)CC2 (stereo unspecified) [N-Formyl-Deacetylcolchicine]	98.9	92.9	91.7 (inactive)	81.9 (inactive)
COc1cc2nc(N3CCN(C(=O)c4ccco4)CC3)nc(N)c2cc1OC.Cl [Prazosin.HCl]	107	105	92 (inactive)	95.8 (inactive)
CCN(CC)C(=O)c1ccc(O)c(OC)c1 [Vanillic acid diethylamide]	101	103	94.3 (inactive)	99.6 (inactive)
